# Data from PubChem BioAssay (NCATS).
# A number with no mark means an inactive call. Results filed as inconclusive are left out. Active and inactive are the calls of the source. Unless noted, the call rests on the fitted dose curve; in most records, active means well fitted curve in the direction sought with a large enough effect; inconclusive means small, poorly fitted or top-dose-only effect, or another doubt; inactive means no such curve, though single readings can be large; an effect the other way counts as inactive or inconclusive.
# Experiments:
# [1] = target: Cytochrome P450 2C9 (Homo sapiens) (UniProt P11712); assay: qHTS Assay for Inhibitors and Substrates of Cytochrome P450 2C9 (AID 883); conditions: recombinant CYP2C9, luciferin-H luminescence, 60 min; series mostly up to 57.1 µM; further: nearly all actives have a fitted effect of over 60% in size; further: potency means the concentration at half of the fitted maximal effect; on activity change, negative = inhibition: on the % scale 0 is the no-effect control and ±100 the full control effect
# Method in brief: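 Luminescent read-out of deoxyluciferin hydroxylation, normalized to 57uM sulphaphenazole (AC100). Reaction: 10nM enzyme, 100uM Luciferin-H (equal to KM), 25mM KPO4, 10 min compound preincubation, then 60 min with NADPH regeneration, both at 37C.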
# [2] = target: Cytochrome P450 2D6 (Homo sapiens) (UniProt P10635); assay: qHTS Assay for Inhibitors and Substrates of Cytochrome P450 2D6 (AID 891); conditions: recombinant CYP2D6, luciferin-ME EGE luminescence; series mostly up to 57.1 µM; further: potency means the concentration at half of the fitted maximal effect; nearly all actives have a fitted effect of over 60% in size
# Method in brief: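 Human CYP2D6 (5 nM) with 30 uM Luciferin-ME EGE (at Km) in 100 mM KPO4, compound preincubated 10 min, then NADPH regeneration system for 60 min at room temperature. Luciferin read by luminescence; normalized to 1.43 uM quinidine.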
# [3] = Confirmation and Secondary Assay for Modulators of Hemoglobin Beta Chain Splicing at IVS2 705 locus (AID 930); conditions: HeLa EGFP-705 splicing reporter, GFP fluorescence, 48 h; series mostly up to 38.3 µM;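 further: HeLa cells stably expressing the EGFP-705 splicing reporter; GFP fluorescence per well restored by corrected splicing of the IVS2-705 intron in EGFP; % of control where 0% means no effect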
# Method in brief: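 HeLa cells stably carrying EGFP interrupted by mutant beta-globin intron 2 (IVS2-705) treated 2 days at 37C with compound; 500 nM antisense PNA as control. Correct splicing read as total peak GFP intensity per well by laser-scanning cytometry.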
# [4] = Cell Viability - BJ (AID 421; calls by dose curve;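 further: potency means the concentration at half of the fitted maximal effect; cells exposed to compound for 40 hours at 37 °C before readout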); conditions: BJ fibroblast viability, qHTS
# Method in brief: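 Cytotoxicity in human BJ foreskin fibroblasts is scored as loss of cellular ATP after a 40-hour exposure, measured by luciferase luminescence. Controls are DMSO and 100 uM tamoxifen.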
# [5] = Cell Viability - Jurkat (AID 426;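 active means dose-dependent loss of cell ATP signal giving a full or clear fitted curve, ranked by lower potency value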; further: potency means the concentration at half of the fitted maximal effect); conditions: qHTS
# Method in brief: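 Jurkat (Clone E6-1) cells, 5000/well in complete medium, exposed to compounds for 40 hr at 37C; intracellular ATP measured by CellTiter-Glo luminescence after 20 min at room temperature. AC50 from Hill fits.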
# [6] = Cell Viability - Hek293 (AID 427;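 active means compounds whose dose-response curve shows a full or clear partial loss of cell viability, called from curve shape rather than a numeric limit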;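 further: potency means the concentration at half of the fitted maximal effect; cells exposed to compound for 40 hours at 37 °C before reading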); conditions: qHTS
# Method in brief: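 qHTS, human embryonic kidney (adenovirus-transformed) cells; 40 hr cpd, 37 °C; CellTiter-Glo ATP luminescence. Norm: DMSO = 0, 100 uM tamoxifen = 100% inhibition. Hill-fit AC50.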
# [7] = Cell Viability - HepG2 (AID 433; calls by dose curve;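 further: potency means the concentration at half of the fitted maximal effect; potency for ATP loss meaning cytotoxicity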); conditions: qHTS
# Method in brief: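 In this qHTS format, a 40 h, 37 °C compound incubation of HepG2 cells in complete medium precedes a 20 min CellTiter-Glo step at room temperature. Tamoxifen and doxorubicin serve as positive controls; Hill-equation fits yield AC50.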
# [8] = Cell Viability - MRC5 (AID 434; calls by dose curve;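 further: potency means the concentration at half of the fitted maximal effect; potency reflects cytotoxicity seen as loss of intracellular ATP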); conditions: MRC5 lung fibroblast viability, qHTS
# Method in brief: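 qHTS cytotoxicity in human lung fibroblast MRC5 cells; 40 hr treatment, 37 °C; cellular ATP by luciferase luminescence; DMSO = 0%, 100 uM tamoxifen = 100% inhibition; Hill-fit AC50.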
# [9] = Cell Viability - SK-N-SH (AID 435; calls by dose curve;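 further: potency means the concentration at half of the fitted maximal effect; compound exposure lasted 40 h at 37 °C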); conditions: SK-N-SH neuroblastoma cell viability qHTS
# Method in brief: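 Human neuroblastoma line, 40 h exposure at 37 °C, ATP quantified via luciferase luminescence; DMSO and 100 uM tamoxifen define 0 and 100% inhibition for AC50 fitting.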
# [10] = Cell Viability - N2a (AID 540); conditions: N2a mouse neuroblastoma cell viability; series mostly up to 92.2 µM;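 further: plate controls were DMSO alone for no effect and tamoxifen control for full effect; nearly all actives have a fitted effect of over 45% in size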
# Method in brief: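 Mouse neuroblastoma N2a cells, 1500/well, exposed to compounds 40 h at 37 °C in complete medium. Viability measured as cellular ATP by CellTiter-Glo luminescence; AC50 from Hill fits of concentration-response.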
# [11] = Cell Viability - NIH 3T3 (AID 541); conditions: NIH 3T3 cell viability, qHTS; series mostly up to 92.2 µM;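 further: plate controls were DMSO alone for no effect and tamoxifen positive control for full effect; nearly all actives have a fitted effect of over 25% in size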
# Method in brief: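 Mouse NIH 3T3 fibroblasts, 1000 cells/well, rested 5 hr at 37 °C, then exposed to compound for 40 hr at 37 °C in complete medium. Viability read as intracellular ATP by CellTiter-Glo luminescence; AC50 from Hill-equation fits of concentration-response data.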
# [12] = Cell Viability - HUV-EC-C (AID 542); conditions: HUV-EC-C endothelial cell viability, qHTS; series mostly up to 92.2 µM; further: on the % scale 0 is the no-effect control and ±100 the full control effect; nearly all actives have a fitted effect of over 35% in size
# Method in brief: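 HUV-EC-C human vascular endothelial cells, 1000/well, exposed to compound for 40 hr at 37 °C in complete medium. Intracellular ATP was read by CellTiter-Glo luminescence. AC50 came from Hill-equation fits of concentration-response data.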
# [13] = Cell Viability - H-4-II-E (AID 543); conditions: H-4-II-E rat hepatoma viability; series mostly up to 92.2 µM; further: on the % scale 0 is the no-effect control and ±100 the full control effect; nearly all actives have a fitted effect of over 35% in size
# Method in brief: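 Rat hepatoma H-4-II-E cells, 1500 per well, treated 40 h at 37 °C in complete medium. Cellular ATP read by CellTiter-Glo luminescence; AC50 from Hill fits of concentration-response.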
# [14] = Cell Viability - SH-SY5Y (AID 544); conditions: SH-SY5Y neuroblastoma cell viability; series mostly up to 92.2 µM;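 further: 0% = DMSO alone and -100% = 100 µM tamoxifen; nearly all actives have a fitted effect of over 55% in size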
# Method in brief: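 SH-SY5Y human neuroblastoma cells (1500/well) incubated 5 h, then compound-treated 40 h at 37 °C in complete medium. Viability read as intracellular ATP by CellTiter-Glo luminescence after 20 min; AC50 from Hill-equation fits of qHTS concentration-response.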
# [15] = Cell Viability - Renal Proximal Tubule (AID 545); conditions: renal proximal tubule cells viability, primary cells of rat origin; series mostly up to 91.7 µM;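 further: 0% = DMSO only and -100% = 100 µM tamoxifen; nearly all actives have a fitted effect of over 40% in size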
# Method in brief: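 In this qHTS format, normal rat kidney-derived proximal tubule cells in complete culture medium receive compound titrations, then sit 40 hours at 37 °C before luciferase-based ATP quantitation; potency is reported as AC50 from concentration-response curves.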
# [16] = target: Cytochrome P450 3A4 (Homo sapiens) (UniProt P08684); assay: qHTS Assay for Inhibitors and Substrates of Cytochrome P450 3A4 (AID 884); conditions: recombinant CYP3A4, Luciferin-PPXE luminescence; series mostly up to 57.1 µM; further: nearly all actives have a fitted effect of over 50% in size; further: potency means the concentration at half of the fitted maximal effect; on activity change, negative = inhibition: on the % scale 0 is the no-effect control and ±100 the full control effect
# Method in brief: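 20 nM human CYP3A4 with 25 uM Luciferin-PPXE (at KM) in 200 mM KPO4, preincubated 10 min with compound; NADPH regeneration started a 60 min RT reaction. Luciferin detected by luminescence, normalized to 57 uM ketoconazole as full inhibition.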
# [17] = target: Cytochrome P450 2C19 (Homo sapiens) (UniProt P33261); assay: qHTS Assay for Inhibitors and Substrates of Cytochrome P450 2C19 (AID 899); conditions: recombinant CYP2C19, luciferin-H EGE luminescence; series mostly up to 57.1 µM; further: nearly all actives have a fitted effect of over 60% in size; further: potency means the concentration at half of the fitted maximal effect
# Method in brief: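 Luminescence readout of luciferin formed from 10uM Luciferin-H EGE (KM level) by 5 nM CYP2C19 in 50mM KPO4. 60 min NADPH-driven reaction at 37C after 10 min compound preincubation; data scaled to 57uM ketoconazole inhibition.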
# [18] = target: Rap guanine nucleotide exchange factor 3 (Homo sapiens) (UniProt O95398); assay: Confirmatory qHTS for agonist of cAMP-regulated guanine nucleotide exchange factor 3 (EPAC1) (AID 1645881); conditions: EPAC1 Rap1B BODIPY-GDP exchange fluorescence, 100% = cAMP control response; series mostly up to 154 µM;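 further: EPAC1 catalysed release of BODIPY-GDP from Rap1B seen as fluorescence loss; nearly all actives have a fitted effect of over 75% in size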
# [19] = target: Rap guanine nucleotide exchange factor 4 (Homo sapiens) (UniProt Q8WZA2); assay: Confirmatory qHTS for agonist of cAMP-regulated guanine nucleotide exchange factor 4 (EPAC2) (AID 1645884); conditions: EPAC2 GEF activity, Rap1B-BODIPY-GDP fluorescence, percent relative to cAMP agonist control; series mostly up to 154 µM;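 further: nucleotide exchange releases bodipy-GDP from Rap1 and this lowers its fluorescence; on the % scale 0 is the no-effect control and ±100 the full control effect; nearly all actives have a fitted effect of over 65% in size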
# [20] = Primary qHTS for small molecule stabilizers of the endoplasmic reticulum resident proteome: Secreted ER Calcium Modulated Protein (SERCaMP) assay (AID 1508630); conditions: SH-SY5Y GLuc-SERCaMP (Gaussia luciferase released on ER calcium loss) secretion, thapsigargin, luminescence; series mostly up to 38.4 µM; further: potency means the concentration at half of the fitted maximal effect; on activity change, negative = inhibition: on the % scale 0 is the no-effect control and ±100 the full control effect
# Method in brief: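 GLuc-SERCaMP-expressing SH-SY5Y cells, pretreated 16 h with compound, are challenged with thapsigargin to empty ER calcium stores; after 4 h, coelenterazine is added directly to the medium and luminescence is imaged.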
# Cytochrome P450 2C9 (Homo sapiens), sequence (P11712 whole entry, looked up): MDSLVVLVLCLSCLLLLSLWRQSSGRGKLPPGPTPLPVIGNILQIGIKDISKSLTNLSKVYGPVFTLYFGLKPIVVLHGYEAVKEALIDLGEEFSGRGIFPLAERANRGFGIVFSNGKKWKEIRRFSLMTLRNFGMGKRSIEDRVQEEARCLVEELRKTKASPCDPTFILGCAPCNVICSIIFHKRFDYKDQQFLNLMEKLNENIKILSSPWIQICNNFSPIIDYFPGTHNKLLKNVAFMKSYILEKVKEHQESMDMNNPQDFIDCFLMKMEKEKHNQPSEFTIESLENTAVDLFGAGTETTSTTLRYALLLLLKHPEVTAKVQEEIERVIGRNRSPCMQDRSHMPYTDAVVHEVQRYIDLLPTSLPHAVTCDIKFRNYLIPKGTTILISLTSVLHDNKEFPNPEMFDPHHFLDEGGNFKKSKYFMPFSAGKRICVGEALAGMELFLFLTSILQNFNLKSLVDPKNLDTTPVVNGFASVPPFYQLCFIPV
# Cytochrome P450 3A4 (Homo sapiens), sequence (P08684 whole entry, looked up): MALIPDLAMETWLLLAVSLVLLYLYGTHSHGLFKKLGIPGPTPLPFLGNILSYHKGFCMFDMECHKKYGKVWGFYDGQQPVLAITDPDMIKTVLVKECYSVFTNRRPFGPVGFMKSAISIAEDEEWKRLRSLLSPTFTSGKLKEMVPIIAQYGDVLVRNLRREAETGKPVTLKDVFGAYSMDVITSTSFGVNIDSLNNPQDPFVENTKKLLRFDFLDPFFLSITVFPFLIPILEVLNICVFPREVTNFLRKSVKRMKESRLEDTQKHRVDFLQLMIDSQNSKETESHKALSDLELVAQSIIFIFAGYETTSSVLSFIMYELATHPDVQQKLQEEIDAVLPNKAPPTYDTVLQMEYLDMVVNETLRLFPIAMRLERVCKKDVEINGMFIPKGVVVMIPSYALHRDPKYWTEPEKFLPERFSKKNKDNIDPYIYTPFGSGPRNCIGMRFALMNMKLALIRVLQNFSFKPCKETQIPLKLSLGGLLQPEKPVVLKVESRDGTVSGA
# Cytochrome P450 2C19 (Homo sapiens), sequence (P33261 whole entry, looked up): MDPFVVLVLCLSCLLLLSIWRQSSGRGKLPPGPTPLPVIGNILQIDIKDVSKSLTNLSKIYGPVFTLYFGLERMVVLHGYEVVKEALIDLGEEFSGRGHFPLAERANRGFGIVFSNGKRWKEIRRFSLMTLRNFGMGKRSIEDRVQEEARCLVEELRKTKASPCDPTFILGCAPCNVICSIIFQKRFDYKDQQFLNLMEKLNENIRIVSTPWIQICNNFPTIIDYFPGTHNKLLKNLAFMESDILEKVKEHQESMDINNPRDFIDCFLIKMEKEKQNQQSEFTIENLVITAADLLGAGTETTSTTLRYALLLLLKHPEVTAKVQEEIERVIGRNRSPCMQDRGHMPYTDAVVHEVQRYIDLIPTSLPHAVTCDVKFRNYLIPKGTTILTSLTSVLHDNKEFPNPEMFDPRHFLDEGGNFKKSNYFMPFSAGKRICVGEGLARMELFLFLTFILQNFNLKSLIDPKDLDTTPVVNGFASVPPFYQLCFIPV
# Cytochrome P450 2D6 (Homo sapiens), sequence (P10635 whole entry, looked up): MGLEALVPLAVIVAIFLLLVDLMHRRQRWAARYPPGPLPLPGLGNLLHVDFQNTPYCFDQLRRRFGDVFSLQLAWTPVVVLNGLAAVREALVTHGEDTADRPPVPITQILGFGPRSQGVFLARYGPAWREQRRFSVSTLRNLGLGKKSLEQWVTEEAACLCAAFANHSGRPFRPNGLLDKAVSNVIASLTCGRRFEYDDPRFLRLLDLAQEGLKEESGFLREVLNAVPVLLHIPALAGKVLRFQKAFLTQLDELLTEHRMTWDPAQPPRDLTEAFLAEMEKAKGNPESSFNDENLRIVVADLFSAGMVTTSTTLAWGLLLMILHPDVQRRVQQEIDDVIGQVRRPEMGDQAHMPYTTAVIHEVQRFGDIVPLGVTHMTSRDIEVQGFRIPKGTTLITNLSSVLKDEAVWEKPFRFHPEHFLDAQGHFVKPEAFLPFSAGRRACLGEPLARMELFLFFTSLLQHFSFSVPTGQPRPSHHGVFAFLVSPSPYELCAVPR
# Rap guanine nucleotide exchange factor 4 (Homo sapiens), sequence (Q8WZA2 whole entry, looked up): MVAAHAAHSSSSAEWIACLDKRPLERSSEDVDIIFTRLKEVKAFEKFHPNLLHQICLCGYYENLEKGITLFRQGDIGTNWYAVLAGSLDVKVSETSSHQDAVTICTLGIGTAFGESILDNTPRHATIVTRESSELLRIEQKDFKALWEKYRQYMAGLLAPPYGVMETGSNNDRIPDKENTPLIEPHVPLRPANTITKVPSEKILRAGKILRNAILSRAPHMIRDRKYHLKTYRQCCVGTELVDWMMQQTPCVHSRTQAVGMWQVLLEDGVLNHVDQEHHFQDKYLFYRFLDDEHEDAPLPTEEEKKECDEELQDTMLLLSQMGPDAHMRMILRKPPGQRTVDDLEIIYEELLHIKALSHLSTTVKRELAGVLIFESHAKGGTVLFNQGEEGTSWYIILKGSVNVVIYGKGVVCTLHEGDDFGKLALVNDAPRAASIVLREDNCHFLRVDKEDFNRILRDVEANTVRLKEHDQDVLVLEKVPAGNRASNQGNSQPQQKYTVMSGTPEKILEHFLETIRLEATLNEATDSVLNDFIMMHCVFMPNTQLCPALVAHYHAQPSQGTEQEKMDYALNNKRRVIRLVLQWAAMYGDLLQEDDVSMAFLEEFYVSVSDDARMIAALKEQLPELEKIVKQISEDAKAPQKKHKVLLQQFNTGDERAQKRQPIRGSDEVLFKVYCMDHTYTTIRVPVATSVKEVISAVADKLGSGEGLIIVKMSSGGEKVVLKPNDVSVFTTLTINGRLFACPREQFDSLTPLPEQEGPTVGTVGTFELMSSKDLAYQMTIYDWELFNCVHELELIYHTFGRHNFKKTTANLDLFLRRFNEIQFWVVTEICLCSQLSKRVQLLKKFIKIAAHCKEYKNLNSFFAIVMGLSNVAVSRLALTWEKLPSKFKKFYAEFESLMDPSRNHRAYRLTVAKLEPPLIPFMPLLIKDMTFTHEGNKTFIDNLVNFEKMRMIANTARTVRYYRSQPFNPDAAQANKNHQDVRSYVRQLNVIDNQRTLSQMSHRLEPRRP
# Rap guanine nucleotide exchange factor 3 (Homo sapiens), sequence (O95398 whole entry, looked up): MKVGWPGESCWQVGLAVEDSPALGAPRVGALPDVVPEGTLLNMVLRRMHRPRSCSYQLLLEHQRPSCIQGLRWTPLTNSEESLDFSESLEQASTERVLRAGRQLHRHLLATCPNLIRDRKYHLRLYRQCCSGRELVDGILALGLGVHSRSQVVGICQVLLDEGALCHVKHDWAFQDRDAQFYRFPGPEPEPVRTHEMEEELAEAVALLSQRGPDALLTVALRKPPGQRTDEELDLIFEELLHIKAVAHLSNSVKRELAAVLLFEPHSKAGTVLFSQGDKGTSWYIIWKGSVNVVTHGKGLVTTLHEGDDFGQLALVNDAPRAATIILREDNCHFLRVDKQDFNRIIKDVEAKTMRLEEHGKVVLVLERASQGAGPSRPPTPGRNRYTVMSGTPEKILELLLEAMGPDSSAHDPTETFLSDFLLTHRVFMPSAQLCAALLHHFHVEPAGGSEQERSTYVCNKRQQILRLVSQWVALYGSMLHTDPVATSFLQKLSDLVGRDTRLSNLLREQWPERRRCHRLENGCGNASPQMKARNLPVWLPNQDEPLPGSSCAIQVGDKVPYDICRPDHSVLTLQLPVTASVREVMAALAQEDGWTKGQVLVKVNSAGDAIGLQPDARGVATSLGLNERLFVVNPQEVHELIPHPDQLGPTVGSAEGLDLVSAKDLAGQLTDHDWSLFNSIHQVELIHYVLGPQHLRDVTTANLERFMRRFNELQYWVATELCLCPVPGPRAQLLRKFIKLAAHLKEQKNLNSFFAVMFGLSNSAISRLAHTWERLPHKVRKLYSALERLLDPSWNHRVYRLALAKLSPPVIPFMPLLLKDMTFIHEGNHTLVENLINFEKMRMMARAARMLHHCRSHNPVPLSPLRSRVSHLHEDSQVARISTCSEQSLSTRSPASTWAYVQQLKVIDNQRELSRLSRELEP
structure (smiles),measurement,setting,value
O=c1c(-c2ccccc2)nc2cnc(N3CCNCC3)nc2n1C1CC1,Potency,[1],0.158 µM (active)
COc1ccccc1CNc1ncnc2ccc(-c3ccccc3CN(C)C)cc12,Potency,[2],2.51 µM (active)
same,outcome,[3],inactive
CC(C)(c1cc(Br)c(O)c(Br)c1)c1cc(Br)c(O)c(Br)c1,Potency,[4],> 92 µM
same,Potency,[5],> 92 µM
same,Potency,[6],> 92 µM
same,Potency,[7],> 92 µM
same,Potency,[8],> 92 µM
same,Potency,[9],> 92 µM
same,outcome,[10],inactive
same,outcome,[11],inactive
same,outcome,[12],inactive
same,outcome,[13],inactive
same,outcome,[14],inactive
same,outcome,[15],inactive
same,Potency,[16],15.8 µM (active)
FC(F)(F)c1ccccc1-c1nccc(N2CCNCC2)n1,"activity change, negative = inhibition",[1],37.4% [at 2.29 µM]
CCNc1ncc2nc(CCc3ccccc3)c(=O)n(-c3ccccc3)c2n1,Potency,[16],5.01 µM (active)
O=C(c1cc(C(F)(F)F)cc(C(F)(F)F)c1)N1CCC2(CC1)CCN(c1ccncc1)CC2,Potency,[16],inactive
CN1CCN(c2nc(-c3cccc(C#N)c3)nc3ccccc23)CC1,outcome,[3],inactive
Cc1nc2cnc(N3CCNCC3)nc2n(Cc2ccc(F)cc2)c1=O,Potency,[17],inactive
CN1CCN(c2ncnc3ccc(-c4ccccc4C#N)cc23)CC1,outcome,[3],inactive
Cc1ccccc1-c1nccc(Nc2ccc(F)cc2)n1,outcome,[18],inactive
same,outcome,[19],inactive
c1cncc(-c2nc(N3CCNCC3)c3ccccc3n2)c1,Potency,[2],7.94 µM (active)
CN1CCN(c2ncc3nc(-c4ccccc4)c(=O)n(CCc4ccccc4)c3n2)CC1,Potency,[1],3.16 µM (active)
CN1CCN(c2nc(-c3ccc(N(C)C)cc3)nc3ccccc23)CC1,"activity change, negative = inhibition",[1],9.44% [at 2.29 µM]
same,Potency,[16],15.8 µM (active)
same,Potency,[2],3.16 µM (active)
same,Potency,[17],inactive
same,outcome,[3],inactive
Cc1noc(C)c1-c1nc(N2CCNCC2)c2ccccc2n1,outcome,[3],inactive
CCNc1ncc2nc(CCc3ccccc3)c(=O)n(CCOC)c2n1,Potency,[2],0.398 µM (active)
COc1ccc(CNc2ncnc3ccc(-c4ccccc4CN(C)C)cc23)c(OC)c1,"activity change, negative = inhibition",[1],2.97% [at 2.29 µM]
same,Potency,[16],7.94 µM (active)
same,Potency,[2],1.26 µM (active)
O=C(c1ccco1)N1CCC[C@@]2(CCN(c3ccncc3)C2)C1,Potency,[16],1.26 µM (active)
COc1ccc(Oc2ncc3nc(CCc4ccccc4)c(=O)n(C[C@H]4CCCO4)c3n2)cc1,Potency,[20],35.5 µM (active)
CN1CCN(c2ncnc3ccc(-c4ccccc4Cl)cc23)CC1,Potency,[16],5.01 µM (active)
same,Potency,[17],3.98 µM (active)
O=c1cnc2cnc(N3CCNCC3)nc2n1Cc1ccc(F)cc1,Potency,[16],7.94 µM (active)
CN1CCN(c2ncc3nc(CCc4ccccc4)c(=O)n(Cc4ccc(F)cc4)c3n2)CC1,Potency,[16],5.01 µM (active)
Cc1cccc(CNc2ncnc3ccc(-c4ccccc4CN(C)C)cc23)c1,outcome,[3],inactive
COc1ccc(CNc2ncnc3ccc(-c4ccccc4OC)cc23)c(OC)c1,Potency,[1],0.398 µM (active)
same,Potency,[16],2 µM (active)
O=S(=O)(c1ccccc1)N1CCC[C@@]2(CCN(c3ccncc3)C2)C1,Potency,[16],3.98 µM (active)
same,Potency,[17],0.398 µM (active)
FC(F)(F)c1ccccc1-c1nc(NC2CCNCC2)c2ccccc2n1,Potency,[17],inactive
COCCn1c(=O)c(-c2ccc(Cl)cc2)nc2cnc(OC)nc21,Potency,[16],7.94 µM (active)
FC(F)(F)c1ccccc1-c1nc(N2CCNCC2)c2ccccc2n1,outcome,[3],inactive
N#Cc1cccc(-c2nc(N3CCNCC3)c3ccccc3n2)c1,outcome,[3],inactive
COc1c(O)cc2c(=O)oc3c(OC)c(O)cc4c(=O)oc1c2c34,Potency,[20],inactive
c1ccc2c(N3CCNCC3)nc(-c3ccc4c(c3)OCO4)nc2c1,Potency,[16],7.94 µM (active)
same,Potency,[2],3.16 µM (active)
same,outcome,[3],inactive
COc1ccc(-c2nc3cnc(N4CCNCC4)nc3n(CCc3ccccc3)c2=O)cc1,Potency,[1],3.98 µM (active)
CC(=O)Nc1ccccc1C(=O)C(=O)O,Potency,[20],inactive
CC1(O)/C=C\C=C(\CO)C2CC(C)(C)C2(O)CC1 (configuration not stated),Potency,[20],inactive
COc1ccc(CNc2ncnc3ccc(-c4cccc(C#N)c4)cc23)c(OC)c1,Potency,[16],1.58 µM (active)
Cc1ccc(P(=O)(CSC(=N)N)c2ccc(C)cc2)cc1,outcome,[18],inactive
same,activation,[19],-5.01% [at 17.1 µM]
CN(C)c1ncc2ncc(=O)n(CCc3ccccc3)c2n1,Potency,[1],6.31 µM (active)
Nc1nc(=S)c2ncn([C@@H]3O[C@H](CO)[C@@H](O)[C@H]3O)c2[nH]1,Potency,[20],inactive
COc1cc(CCNC(C)=O)c(C(=O)/C=C/c2cccc(OC)c2OC)cc1OC,Potency,[20],inactive
N#CCCn1c(=O)c(CCc2ccccc2)nc2cnc(Oc3cccc(Cl)c3)nc21,Potency,[1],3.16 µM (active)
same,Potency,[16],0.794 µM (active)
COC1=C[C@@H](C)C2CC3OC(=O)C[C@H]4C(C)=C(OC)C(=O)C([C@@]2(C)C1=O)[C@@]34C (some centres not stated),Potency,[20],inactive
COCCn1c(=O)c(-c2cc(F)cc(F)c2)nc2cnc(N3CCNCC3)nc21,Potency,[1],1.26 µM (active)
Cc1cccc(CNc2cc(-c3ccccc3CN(C)C)ncn2)c1,outcome,[3],inactive
CC1=C2C(=CO[C@H](C)[C@H]2C)C(=O)C(C(=O)O)=C1O,Potency,[20],inactive
Cc1nc2[nH]c(=O)[nH]c(=O)c2[nH]1,Potency,[20],inactive
O=c1cc(-c2cc3ccccc3oc2=O)c2ccc(O)cc2o1,Potency,[20],inactive
O=C(NC[C@H](O)c1ccccc1)c1ccccc1,Potency,[20],inactive
CN(C)CCc1cc2c(c3c1ccc1ccccc13)OCO2,Potency,[20],inactive
COc1cc2c(cc1OC)-c1cc3cc(OC)c(OC)cc3c(=O)n1CC2,Potency,[20],inactive
C=CC(C1=CC(=O)C=CC1=O)c1ccc(O)cc1 (configuration not stated),Potency,[20],inactive
Oc1cc2c(cc1O)[C@@H]1c3ccc(O)c(O)c3OC[C@]1(O)C2,Potency,[20],inactive
